Among the data in PubChem BioAssay (EPA / NIEHS) are outcome and AC50 values, retold here.

Inconclusive results are not listed. The source made the active and inactive calls. How the source made its calls, unless noted: active means hit-call score of the fitted dose curve at least 0.9, where 1 is the maximum; inactive means score below 0.9.

Experiment [1] concerns the target Paired box protein Pax-6 (Homo sapiens) (UniProt P26367). As to the kind of experiment: ATG_Pax6_CIS: Attagene CIS-FACTORIAL HepG2 Assay for human Paired Box 6 (PAX6) (AID 2282956). Conditions: HepG2 CIS-FACTORIAL PAX6 reporter transcription, RNA readout; actives raise or lower the signal. A digest of the protocol: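 Read-out is reporter transcript level, measured by RT-PCR with fluorescent primer extension and capillary electrophoresis after 24 h dosing of transfected HepG2 cells. Activity in either direction fitted relative to DMSO control.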

Experiment [2] is described as follows: ATG_PXRE_CIS: Attagene CIS-FACTORIAL HepG2 Assay for human Pregnane X Receptor Element (PXRE) (AID 2282957). The conditions noted are these: HepG2 Attagene CIS-FACTORIAL PXRE reporter, mRNA; actives raise or lower the signal. A digest of the protocol: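 Fluorescent capillary electrophoresis of amplified reporter cDNA gave the signal, collected 24 h after dosing HepG2 cells that held transfected cis-element reporter constructs.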

Experiment [3] can be described thus: ATG_PPRE_CIS: Attagene CIS-FACTORIAL HepG2 Assay for human Peroxisome Proliferator-activated Response Element (PPRE) (AID 2282958). Conditions: HepG2 PPRE cis-element reporter, Attagene transcription factor profiling; actives raise or lower the signal. A digest of the protocol:
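Transcript-level reporter induction in transfected HepG2 cells after 24 h chemical exposure, quantified by fluorescence from RT-PCR products separated by capillary electrophoresis.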

Experiment [4] in a line: ATG_RORE_CIS: Attagene CIS-FACTORIAL HepG2 Assay for human RAR-related Orphan Receptor Element (RORE) (AID 2282959). The conditions noted are these: HepG2 Attagene cis-factorial RORE reporter, mRNA; actives raise or lower the signal. A digest of the protocol: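 Multiplexed reporter assay measuring mRNA induction from a cis promoter element in transiently transfected HepG2 cells after 24 h treatment. Detection via RT-PCR and capillary electrophoresis fluorescence; DMSO serves as baseline.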

Experiment [5] can be described thus: ATG_Sox_CIS: Attagene CIS-FACTORIAL HepG2 Assay for human SRY-box transcription factor (SOX) (AID 2282960). The conditions noted are these: HepG2 Attagene cis-factorial SOX reporter, mRNA; actives raise or lower the signal. A digest of the protocol:
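Cells were transfected with reporter constructs under cis-regulatory promoters, then exposed to chemicals for 24 h. Reporter transcripts were quantified by fluorescence after RT-PCR and capillary electrophoresis; activity was fitted in both directions against DMSO.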

In experiment [6] the target is Transcription factor Sp1 (Homo sapiens) (UniProt P08047). As to the kind of experiment: ATG_Sp1_CIS: Attagene CIS-FACTORIAL HepG2 Assay for human Specificity Protein 1 (Sp1) (AID 2282961). Conditions: HepG2 Sp1 cis-reporter transcription, actives raise or lower the signal. A digest of the protocol: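 Measures mRNA induction of an Sp1-linked reporter in HepG2 cells 24 h post-dosing. Multiplexed reporters read by RT-PCR and capillary electrophoresis; DMSO serves as negative control and baseline.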
Sequence of Transcription factor Sp1 (Homo sapiens) (P08047 whole entry, looked up): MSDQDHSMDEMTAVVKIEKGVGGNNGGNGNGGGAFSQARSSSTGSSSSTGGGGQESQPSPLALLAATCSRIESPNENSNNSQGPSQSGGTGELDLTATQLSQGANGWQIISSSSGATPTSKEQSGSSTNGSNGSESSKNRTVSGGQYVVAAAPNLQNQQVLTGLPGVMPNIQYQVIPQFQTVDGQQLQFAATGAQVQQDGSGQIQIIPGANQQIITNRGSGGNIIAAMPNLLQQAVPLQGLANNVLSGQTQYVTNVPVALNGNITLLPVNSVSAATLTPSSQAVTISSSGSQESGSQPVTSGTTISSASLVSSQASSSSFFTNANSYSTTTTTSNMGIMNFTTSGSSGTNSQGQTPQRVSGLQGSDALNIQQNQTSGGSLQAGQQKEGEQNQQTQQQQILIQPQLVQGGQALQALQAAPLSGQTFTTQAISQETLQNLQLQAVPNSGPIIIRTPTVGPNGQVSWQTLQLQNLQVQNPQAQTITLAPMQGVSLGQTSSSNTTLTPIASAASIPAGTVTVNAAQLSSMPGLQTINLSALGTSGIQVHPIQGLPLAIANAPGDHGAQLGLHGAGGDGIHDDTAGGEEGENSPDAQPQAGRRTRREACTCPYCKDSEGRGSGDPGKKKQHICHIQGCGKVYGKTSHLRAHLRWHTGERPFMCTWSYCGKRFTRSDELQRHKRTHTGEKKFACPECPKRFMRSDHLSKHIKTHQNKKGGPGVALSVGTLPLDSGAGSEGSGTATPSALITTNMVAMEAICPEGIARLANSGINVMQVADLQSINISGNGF

Experiment [7] in a line: ATG_SREBP_CIS: Attagene CIS-FACTORIAL HepG2 Assay for human Sterol Regulatory Element Binding (SREBP) (AID 2282962). Conditions: HepG2 Attagene cis-factorial SREBP reporter, mRNA; actives raise or lower the signal. Summed up:
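Endogenous SREBP activity read as cis-element-driven reporter transcript in transiently transfected HepG2, 24 h post-dosing; quantified via RT-PCR plus capillary electrophoresis of fluorescent fragments. Gain or loss of signal fitted relative to DMSO baseline.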

The target of experiment [8] is Signal transducer and activator of transcription 3 (Homo sapiens) (UniProt P40763). As to the kind of experiment: ATG_STAT3_CIS: Attagene CIS-FACTORIAL HepG2 Assay for human Signal Transducer and Activator of Transcription 3 (STAT3) (AID 2282963). Conditions: HepG2, Attagene cis-factorial STAT3 reporter transcription; actives raise or lower the signal. A digest of the protocol: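 Readout: fluorescent reporter mRNA fragments resolved by capillary electrophoresis. Setup: HepG2 transfected with MRTUs reporting endogenous transcription-factor activity, dosed 24 h. Gain or loss of signal fitted bidirectionally against DMSO control.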
Sequence of Signal transducer and activator of transcription 3 (Homo sapiens) (P40763 whole entry, looked up, the tested form may be a part): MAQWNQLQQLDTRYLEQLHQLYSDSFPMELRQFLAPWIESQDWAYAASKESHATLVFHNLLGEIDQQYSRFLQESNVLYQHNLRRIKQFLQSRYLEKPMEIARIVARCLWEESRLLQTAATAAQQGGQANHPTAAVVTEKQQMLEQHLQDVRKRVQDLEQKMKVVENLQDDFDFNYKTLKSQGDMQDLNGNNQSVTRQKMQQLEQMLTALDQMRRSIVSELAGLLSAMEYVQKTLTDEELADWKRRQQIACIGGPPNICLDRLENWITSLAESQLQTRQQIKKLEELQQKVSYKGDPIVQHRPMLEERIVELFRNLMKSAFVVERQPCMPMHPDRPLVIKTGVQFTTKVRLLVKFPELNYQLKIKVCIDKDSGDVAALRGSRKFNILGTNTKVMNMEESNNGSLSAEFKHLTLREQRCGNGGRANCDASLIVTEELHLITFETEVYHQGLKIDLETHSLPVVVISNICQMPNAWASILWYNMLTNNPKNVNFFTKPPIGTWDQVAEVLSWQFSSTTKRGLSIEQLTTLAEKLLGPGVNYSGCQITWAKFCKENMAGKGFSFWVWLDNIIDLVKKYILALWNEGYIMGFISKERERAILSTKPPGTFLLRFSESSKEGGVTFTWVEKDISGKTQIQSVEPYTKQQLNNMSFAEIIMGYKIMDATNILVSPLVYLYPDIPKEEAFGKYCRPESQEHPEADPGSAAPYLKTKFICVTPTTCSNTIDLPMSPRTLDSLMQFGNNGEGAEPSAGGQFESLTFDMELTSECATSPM

Experiment [9] in a line: ATG_TA_CIS: Attagene CIS-FACTORIAL HepG2 Assay for human TA Basal Promoter (AID 2282964). The conditions noted are these: HepG2 Attagene CIS-factorial TA basal promoter reporter; actives raise or lower the signal. A digest of the protocol:
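Transfected HepG2, 24 h compound exposure; RNA → RT-PCR → FAM primer extension → HpaI cut → CE fluorescence. Gain/loss-of-signal fitted against DMSO negative control. Background-control readout.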

The nature of experiment [10]: ATG_TCF_b_cat_CIS: Attagene CIS-FACTORIAL HepG2 Assay for human T-Cell-Factor with beta-catenin (TCF/b-cat) (AID 2282965). Conditions: HepG2 TCF/beta-catenin cis-reporter transcription, actives raise or lower the signal. A digest of the protocol: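 HepG2, transient MRTU transfection, cis-element-driven reporters (endogenous TFs). 24 h compound exposure. Readout: reporter mRNA by RT-PCR + 6-FAM primer extension, HpaI digest, capillary electrophoresis. Gain/loss fit vs DMSO baseline.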

Experiment [11] can be described thus: ATG_TAL_CIS: Attagene CIS-FACTORIAL HepG2 Assay for human TAL Basal Promoter (AID 2282966).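 Further: background control endpoint measuring basal TAL promoter reporter mRNA not a specific factor.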 The conditions noted are these: HepG2 Attagene cis-factorial TAL promoter reporter; actives raise or lower the signal. A digest of the protocol:
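Transiently transfected HepG2 (cis-regulated reporter units), 24 h treatment, mRNA read by fluorescent CE after RT-PCR; bidirectional fit, DMSO baseline.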

The nature of experiment [12]: ATG_TGFb_CIS: Attagene CIS-FACTORIAL HepG2 Assay for human Transforming Growth Factor (TGF) (AID 2282967). Conditions: HepG2 Attagene CIS TGFb reporter, mRNA transcription; actives raise or lower the signal. Summed up:
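Readout: fluorescently labeled reporter cDNA fragments resolved by capillary electrophoresis after RT-PCR. Transfected HepG2 cells dosed for 24 h; endogenous TF activity at TGFB1-linked cis element; gain or loss fitted relative to DMSO.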

Experiment [13] is described as follows: ATG_VDRE_CIS: Attagene CIS-FACTORIAL HepG2 Assay for human Vitamin D Receptor Element (VDRE) (AID 2282968). The conditions noted are these: HepG2 VDRE cis-reporter transcription, actives raise or lower the signal. A digest of the protocol: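 Transient MRTU transfection of HepG2, 24 h compound exposure. Readout: reporter transcripts via RT-PCR and capillary electrophoresis, fluorescence. Bidirectional fit vs DMSO.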

The target in experiment [14] is Steroid hormone receptor ERR1 (Homo sapiens) (UniProt P11474). As to the kind of experiment: ATG_ERRa_TRANS: Attagene TRANS-FACTORIAL HepG2 Assay for human Estrogen-Related Receptor alpha (ERRa) (AID 2282971; active means hit-call score of the fitted dose curve at least 0.9, where 1 is the maximum). Conditions: HepG2 Attagene TRANS reporter, ERRa transactivation. Summed up: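 HepG2 cells transiently transfected with multiplexed GAL4-UAS reporter units reading chimeric ERRa-Gal4 activity; 24 h compound exposure. Reporter mRNA measured by RT-PCR, 6-FAM labelling, HpaI digest and capillary electrophoresis; gain of signal fitted versus DMSO baseline.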
Sequence of Steroid hormone receptor ERR1 (Homo sapiens) (P11474 whole entry, looked up, the tested form may be a part): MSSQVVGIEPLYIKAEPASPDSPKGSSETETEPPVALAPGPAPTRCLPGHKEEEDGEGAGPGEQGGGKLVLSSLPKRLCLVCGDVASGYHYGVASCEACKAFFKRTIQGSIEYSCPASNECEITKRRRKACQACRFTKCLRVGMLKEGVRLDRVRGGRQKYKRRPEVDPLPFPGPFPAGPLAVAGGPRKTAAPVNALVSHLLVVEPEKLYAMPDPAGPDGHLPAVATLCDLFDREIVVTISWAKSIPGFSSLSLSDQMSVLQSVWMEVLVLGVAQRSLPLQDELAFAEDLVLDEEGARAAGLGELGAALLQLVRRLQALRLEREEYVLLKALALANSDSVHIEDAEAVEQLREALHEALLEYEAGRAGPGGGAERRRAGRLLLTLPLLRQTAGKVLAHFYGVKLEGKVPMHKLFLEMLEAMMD

Experiment [15] addresses X-box-binding protein 1 (Homo sapiens) (UniProt P17861). As to the kind of experiment: ATG_Xbp1_CIS: Attagene CIS-FACTORIAL HepG2 Assay for human X-box Binding Protein 1 (XBP1) (AID 2282972). The conditions noted are these: HepG2 XBP1 cis-element reporter, Attagene multiplex; actives raise or lower the signal. Summed up:
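Reporter transcripts were quantified by RT-PCR with fluorescent primer extension and capillary electrophoresis after 24 h chemical exposure. Cells: transiently transfected HepG2 carrying cis-regulated reporter constructs; data fitted bidirectionally relative to DMSO.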

A short description of experiment [16]: ATG_M_19_TRANS: Attagene TRANS-FACTORIAL HepG2 Assay for M19 Transcription Factor (Internal Marker) (AID 2282974; active means hit-call score of the fitted dose curve at least 0.9, where 1 is the maximum). The conditions noted are these: HepG2 Attagene TRANS-FACTORIAL M19 internal marker reporter. Summed up: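 After transfection of HepG2 with GAL4-UAS-driven reporter constructs, cells are dosed for 24 h. Total RNA is reverse-transcribed, reporter sequences PCR-amplified and labelled, then HpaI-digested and sized by capillary electrophoresis.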

Experiment [17] can be described thus: ATG_GAL4_TRANS: Attagene TRANS-FACTORIAL HepG2 Assay for GAL4 (Internal Marker) (AID 2282976; active means hit-call score of the fitted dose curve at least 0.9, where 1 is the maximum). Conditions: HepG2 Attagene TRANS GAL4 internal marker reporter. A digest of the protocol: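 HepG2 cells transiently transfected with multiplexed GAL4-UAS reporter constructs were dosed for 24 h. Reporter mRNA was measured by RT-PCR, 6-FAM primer extension, HpaI digestion and capillary electrophoresis, and gain of signal was fitted relative to DMSO.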

The target in experiment [18] is Nuclear receptor subfamily 1 group I member 3 (Homo sapiens) (UniProt Q14994). The experiment in a line: ATG_CAR_TRANS: Attagene TRANS-FACTORIAL HepG2 Assay for human Constitutive Androstane Receptor (CAR) (AID 2282969; active means hit-call score of the fitted dose curve at least 0.9, where 1 is the maximum;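 further: activators raise reporter mRNA above DMSO so AC50 marks induction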). The conditions noted are these: HepG2 Attagene TRANS-FACTORIAL CAR reporter. A digest of the protocol: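 Transiently transfected HepG2, multiplex TRANS reporters (CAR-Gal4 chimera driving GAL4-UAS reporter). 24 h dosing. Readout: reporter transcript by RT-PCR + capillary electrophoresis, fluorescence intensity; positive direction vs DMSO.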
Sequence of Nuclear receptor subfamily 1 group I member 3 (Homo sapiens) (Q14994 whole entry, looked up, the tested form may be a part): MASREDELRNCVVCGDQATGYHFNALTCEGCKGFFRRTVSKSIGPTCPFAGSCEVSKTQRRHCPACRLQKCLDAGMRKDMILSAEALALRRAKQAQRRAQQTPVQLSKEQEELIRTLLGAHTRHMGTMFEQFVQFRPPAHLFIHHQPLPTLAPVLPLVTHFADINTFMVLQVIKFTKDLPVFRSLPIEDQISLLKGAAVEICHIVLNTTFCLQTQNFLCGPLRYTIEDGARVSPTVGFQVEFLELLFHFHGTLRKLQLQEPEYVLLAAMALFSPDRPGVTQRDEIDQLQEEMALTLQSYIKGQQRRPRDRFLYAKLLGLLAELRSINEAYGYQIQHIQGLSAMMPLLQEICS

Experiment [19] addresses Estrogen receptor (Homo sapiens) (UniProt P03372). As to the kind of experiment: ATG_ERa_TRANS: Attagene TRANS-FACTORIAL HepG2 Assay for human Estrogen Receptor alpha (ERa) (AID 2282970; active means hit-call score of the fitted dose curve at least 0.9, where 1 is the maximum). Conditions: HepG2 Attagene TRANS ERa GAL4 reporter, mRNA. A digest of the protocol: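 One of 30 multiplexed endpoints from a HepG2 TRANS system, this one reports ERa-Gal4-driven reporter mRNA. Transcripts were quantified 24 hours post-dosing by fluorescent RT-PCR and capillary electrophoresis, with activity scored as induction over DMSO.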

The target of experiment [20] is Estrogen-related receptor gamma (Homo sapiens) (UniProt P62508). The experiment in a line: ATG_ERRg_TRANS: Attagene TRANS-FACTORIAL HepG2 Assay for human Estrogen-Related Receptor gamma (ERRg) (AID 2282977; active means hit-call score of the fitted dose curve at least 0.9, where 1 is the maximum;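 further: hits increase reporter signal over DMSO so potencies reflect activators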). Conditions: HepG2 Attagene TRANS reporter, ERRg transactivation. A digest of the protocol:
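Exogenous NR-Gal4 chimera activity was assessed in HepG2 cells bearing transfected GAL4-UAS reporters. After 24 h dosing, total RNA underwent RT-PCR, fluorescent primer extension and HpaI digestion before capillary electrophoresis, with gain of signal scored against DMSO.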

Sequence of X-box-binding protein 1 (Homo sapiens) (P17861 whole entry, looked up): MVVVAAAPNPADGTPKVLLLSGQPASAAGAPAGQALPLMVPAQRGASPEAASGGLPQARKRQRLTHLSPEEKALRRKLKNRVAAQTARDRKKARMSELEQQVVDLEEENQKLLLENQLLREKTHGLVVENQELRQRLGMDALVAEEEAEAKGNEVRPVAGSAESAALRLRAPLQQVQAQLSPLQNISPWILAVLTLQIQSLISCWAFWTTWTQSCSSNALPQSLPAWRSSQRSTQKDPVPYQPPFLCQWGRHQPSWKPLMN
Sequence of Paired box protein Pax-6 (Homo sapiens) (P26367 whole entry, looked up): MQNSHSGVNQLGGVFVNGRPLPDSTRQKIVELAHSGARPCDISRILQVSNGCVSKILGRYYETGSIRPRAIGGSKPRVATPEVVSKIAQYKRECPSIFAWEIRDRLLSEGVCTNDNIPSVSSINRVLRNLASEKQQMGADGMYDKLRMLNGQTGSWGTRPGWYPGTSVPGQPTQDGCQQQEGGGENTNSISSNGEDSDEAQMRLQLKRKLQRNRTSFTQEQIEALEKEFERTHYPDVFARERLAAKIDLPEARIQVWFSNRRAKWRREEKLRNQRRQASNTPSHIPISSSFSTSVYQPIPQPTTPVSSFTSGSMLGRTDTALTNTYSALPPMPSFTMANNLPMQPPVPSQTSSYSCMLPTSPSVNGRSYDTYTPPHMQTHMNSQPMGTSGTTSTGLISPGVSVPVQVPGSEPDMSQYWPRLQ
Sequence of Estrogen receptor (Homo sapiens) (P03372 whole entry, looked up, the tested form may be a part): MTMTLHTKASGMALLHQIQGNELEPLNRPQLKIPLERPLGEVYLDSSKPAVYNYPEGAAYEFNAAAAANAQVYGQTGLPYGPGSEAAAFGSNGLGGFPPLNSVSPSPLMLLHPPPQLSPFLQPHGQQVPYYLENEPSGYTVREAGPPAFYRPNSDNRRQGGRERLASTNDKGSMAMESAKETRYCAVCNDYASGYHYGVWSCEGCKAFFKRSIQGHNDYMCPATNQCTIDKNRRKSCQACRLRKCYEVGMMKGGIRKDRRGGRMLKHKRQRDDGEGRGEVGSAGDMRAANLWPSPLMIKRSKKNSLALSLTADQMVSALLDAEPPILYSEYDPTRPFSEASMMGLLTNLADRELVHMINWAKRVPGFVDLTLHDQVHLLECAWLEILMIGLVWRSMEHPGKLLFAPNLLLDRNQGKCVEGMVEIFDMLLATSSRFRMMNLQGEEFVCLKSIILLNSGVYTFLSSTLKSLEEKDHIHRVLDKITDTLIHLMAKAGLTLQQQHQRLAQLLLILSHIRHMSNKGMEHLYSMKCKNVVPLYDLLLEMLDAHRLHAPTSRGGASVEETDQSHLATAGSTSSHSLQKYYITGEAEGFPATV
Sequence of Estrogen-related receptor gamma (Homo sapiens) (P62508 whole entry, looked up, the tested form may be a part): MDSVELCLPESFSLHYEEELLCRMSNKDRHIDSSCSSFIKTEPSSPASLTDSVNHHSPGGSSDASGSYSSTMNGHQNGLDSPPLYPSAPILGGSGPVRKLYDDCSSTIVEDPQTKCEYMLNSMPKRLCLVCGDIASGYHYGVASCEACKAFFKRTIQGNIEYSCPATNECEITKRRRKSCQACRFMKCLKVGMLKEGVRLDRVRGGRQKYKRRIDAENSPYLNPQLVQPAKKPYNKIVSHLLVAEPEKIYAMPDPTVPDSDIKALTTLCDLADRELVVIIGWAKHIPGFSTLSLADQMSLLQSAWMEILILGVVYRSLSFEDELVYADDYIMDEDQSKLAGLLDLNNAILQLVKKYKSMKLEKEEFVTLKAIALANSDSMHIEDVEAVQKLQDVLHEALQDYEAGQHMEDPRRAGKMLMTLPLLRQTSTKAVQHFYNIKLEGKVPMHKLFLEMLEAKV

As usually defined, the AC50 is the concentration giving half of the maximal activity seen. Regarding `CC(C)(C)c1cc(CCC(=O)NN)cc(C(C)(C)C)c1O`, the compound was called inactive in [1], in experiment [3], in [4], in experiment [5], in experiment [6] and in experiment [7]. Further, the compound was classed as inactive in experiment [8], in experiment [9], in experiment [10], in experiment [11], in [12] and in experiment [13]. For the same compound, the outcome in experiment [14], in experiment [15], in experiment [16] and in experiment [17] was inactive. Besides, the AC50 in [2] is 10.2 µM (active).
Take `NC(=O)c1ccccc1Cl`: the AC50 was 65 µM (active) in experiment [1]; 40.7 µM (active) in experiment [2]; 68.9 µM (active) in experiment [5]; 41.1 µM (active) in experiment [6]; 65.8 µM (active) in experiment [10]; 63.3 µM (active) in [13]. In addition, the AC50 in experiment [15] was 62.6 µM (active). In addition, the result in experiment [3], in experiment [4], in experiment [7], in experiment [8], in experiment [9] and in experiment [11] was inactive. Moreover, the outcome in [12], in experiment [18], in experiment [19], in experiment [14], in [16] and in experiment [20] was inactive.
Regarding `CC(C)C(C)(C)C(C)(C)C(C)(C)S`, the compound was called inactive in experiment [1], in experiment [3], in experiment [4], in experiment [5], in experiment [6] and in experiment [7]. Also, the call in experiment [8], in [9], in experiment [10], in experiment [11], in experiment [12] and in experiment [15] was inactive. The AC50 in [2] was 4.43 µM (active); in experiment [13] it was 6.65 µM (active); in [19] it was 40.8 µM (active).
For `CC(=O)C(C)=O`, the compound was called inactive in experiment [1], in [3], in experiment [4], in experiment [5], in experiment [6] and in experiment [7]. Further, the compound was called inactive in experiment [8], in experiment [9], in experiment [10], in [11], in [12] and in experiment [13]. In addition, the call in [15] was inactive. The AC50 in [2] is 26.5 µM (active).
